Sampled rows, rich in hits. Any-hit rate of the full collection: about 22%.
CYP2C19 activ – activators of human cytochrome P450 2C19. AID 1025. recombinant CYP2C19, luciferin-H EGE luminescence; hits give high values; 0 = fully inhibited enzyme, 1 = untreated enzyme. P33261. activation factor at 5 µM. 96,000 tested, under 10 active;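 active means activation factor of at least 2 at 5 µM in the primary screen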;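 further: 0 = wells with 2.5 mM tranylcypromine and 1 = vehicle-only wells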
Target sequence (P33261 whole entry, looked up): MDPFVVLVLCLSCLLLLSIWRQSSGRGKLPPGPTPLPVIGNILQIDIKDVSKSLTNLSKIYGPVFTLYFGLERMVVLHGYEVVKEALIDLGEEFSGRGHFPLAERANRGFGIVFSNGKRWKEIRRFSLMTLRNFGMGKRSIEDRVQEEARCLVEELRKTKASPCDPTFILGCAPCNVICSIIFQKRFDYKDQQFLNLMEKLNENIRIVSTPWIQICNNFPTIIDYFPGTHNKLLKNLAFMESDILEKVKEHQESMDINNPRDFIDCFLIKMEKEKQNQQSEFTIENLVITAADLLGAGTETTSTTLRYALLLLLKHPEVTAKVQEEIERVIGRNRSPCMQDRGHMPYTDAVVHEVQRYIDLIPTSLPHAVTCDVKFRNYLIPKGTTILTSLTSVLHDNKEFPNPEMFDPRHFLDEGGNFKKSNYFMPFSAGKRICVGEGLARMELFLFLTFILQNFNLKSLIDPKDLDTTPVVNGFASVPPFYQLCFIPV
E-sel TNF inh – blocks E-selectin expression induced by TNF alpha | inhibition, % at 2 µM | HUVEC TNFa-induced E-selectin immunofluorescence, high content | 120,000 compounds, 0.71% hits | AID 1246;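 active means inhibition above the batch mean plus 3 SD, and confirmed as a hit on visual image review, cut at about 43% in these data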;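 further: 0% = TNF-stimulated DMSO wells and 100% = unstimulated control wells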
cytoskel mod – cytoskeleton assembly modification | 91,000 compounds, 0.18% hits | inhibition, % at 2 µM | HUVEC TNFa F-actin phalloidin imaging, high content;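 active means inhibition above the batch mean plus 3 SD and confirmed as a hit by visual image inspection, cut at about 30% in these data, passing the limit was not always enough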
CYP2C19 inhib – human CYP2C19 inhibition. AID 778. CYP2C19 Supersomes, luciferin-H EGE luminescence, 30 min. 96,000 compounds, 21% hits. inhibition, % at 5 µM;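 active means CYP2C19 inhibition above a set limit at 5 µM in the primary screen, cut at about 50% in these data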;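 further: plate controls were negative control wells for no effect and 2.5 mM tranylcypromine positive control for full effect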
CYP2C9 activ – increases human cytochrome P450 2C9 activity; 96,000 compounds, 1.4% hits; AID 1024; activation factor at 5 µM; recombinant CYP2C9, luciferin-H conversion, luminescence; hits give high values; factor 1 = untreated enzyme, 0 = blocked; P11712;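 active means activation factor of 2 or more for CYP2C9 at a 5 µM dose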;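 further: 0 = sulfaphenazole-blocked wells and 1 = vehicle-only wells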
CYP2C9 inhib – human CYP2C9 inhibition; P11712; CYP2C9 Supersomes, luciferin-H conversion, luminescence; inhibition, % at 5 µM; 96,000 compounds, 20% hits;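 active means blocking of liver enzyme CYP2C9 beyond about 50% at 5 µM, limit read from the data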
Starred values were filed as active, the others as inactive; . = not tested or not shown.

SMILES	CYP2C19 activ	E-sel TNF inh	cytoskel mod	CYP2C19 inhib	CYP2C9 activ	CYP2C9 inhib
O=C(COc1ccc(S(=O)(=O)NC2CCCCC2)cc1Cl)NCc1ccc2c(c1)OCO2	0.1	12	16	94*	0	98*
COc1ccc(NC2=NCC(=O)N2Cc2cccs2)cc1	0.6	10	-23	37	0.7	28
CN1CCN(NC(=O)c2cccc(F)c2)CC1	1.2	-8	9	-19	1.2	-25
COc1ccc(C2C(C#N)=C(N)N(c3sc4c(c3C#N)CCCC4)C3=C2C(=O)CC(C)(C)C3)cc1 (stereo not drawn)	0.8	43	0	17	0.6	42
CCCCCCN(C(=O)CCCCCN1C(=O)NC(c2ccc(-c3ccccc3)cc2)C(C(=O)OCc2ccccc2)=C1C)C(C)C(=O)NCCCC (stereo not drawn)	.	-2	.	.	.	.
Cc1ccc(N(Cc2ccc([N+](=O)[O-])cc2)C(=O)c2ccco2)cc1	0.7	38	-16	25	0	96*
CCOc1ccc(CCn2c(-c3ccco3)nc3ccccc3c2=O)cc1OCC	0.2	18	-11	79*	0.8	25
CCN1CC=C2C(C#N)=C(N)C(C#N)(C#N)C(c3cc(Cl)ccc3Cl)C2C1 (stereo not drawn)	0.7	4	-19	34	0.4	59*
Cc1cc(C)cc(NC(=O)c2ccc(CSc3nnnn3C)cc2)c1	0.9	-36	-41	6	1.5	-45
CC1CCCCC1NC(=O)COC(=O)COc1ccc(Cl)cc1 (stereo not drawn)	1.1	-41	-3	-7	1.1	-6
O=C(CN1CCN(Cc2ccccc2Cl)C1=O)N1CCCCCC1	0.4	9	6	59*	1.5	-47
Cc1noc(C)c1S(=O)(=O)Nc1ccc(C(=O)NCCc2ccccc2)cc1	1	.	-25	-1	0.4	60*
Cc1cc(NC(=O)CSc2ccccc2)no1	0.5	13	-5	51*	0.6	38
CCOP(=O)(OCC)C(NC(C)=O)C(=O)c1ccccc1 (stereo not drawn)	.	-19	.	.	.	.
COc1ccc(CC(=O)Nc2cccc(C(=O)NN3C(=O)c4ccccc4C3=O)c2C)cc1	.	-7	.	.	.	.
Cc1cccc(C(=O)N2CCC(n3nnc4cc(F)ccc43)CC2)c1	0.2	-11	0	84*	0.2	82*
COc1ccc(O)c(/C=N/NC(=O)c2ccc(OCc3cccc(Br)c3)cc2)c1	0.9	-59	7	8	0.9	12
COc1ccc(-n2nnnc2SCC(=O)Nc2cccc(C)n2)cc1OC	0.7	19	-14	26	0.4	58*
CCOc1ccc(C2N(c3cc(C)on3)C(=O)C3CCCN32)cc1OC (stereo not drawn)	0.9	0	6	5	1	-1
C=CCOC(=O)C1CC=CCC1C(=O)Oc1ccc(F)cc1F (stereo not drawn)	0.1	.	-6	86*	0.3	69*
COc1ccc(NC(=O)CN(c2cc(C)cc(C)c2)S(=O)(=O)c2c(C)n[nH]c2C)cc1	0.9	-1	-2	14	0.3	69*
COc1cccc(-c2nnc3n2N=C(C(C)(C)C)CS3)c1	0.3	.	-30	68*	0.7	30
O=C(Nc1nc2ccc3ccccc3c2s1)c1ccc(N2CCCCC2)c([N+](=O)[O-])c1	.	51	.	.	.	.
CCOC(=O)c1cc(-c2ccccc2)sc1NC(=O)CN1C(=O)NC(CC)(c2ccc(F)cc2)C1=O (stereo not drawn)	1.2	-22	-31	-19	0.9	15
Cc1cc(NC(=O)CSc2nc(C(C)C)nc3sc(C)c(C)c23)no1	0.8	-3	18	18	0.5	54*
SMILES	CYP2C19 activ	E-sel TNF inh	cytoskel mod	CYP2C19 inhib	CYP2C9 activ	CYP2C9 inhib
Cc1ccccc1-n1nnnc1SCC(N)=O	1	.	-2	-4	1	3
Cc1ccc(CNn2cnnc2SCc2ccc(F)cc2)cc1	.	3	9	.	.	.
CC1(C)CC(=O)c2sc(NC(=O)CCS(=O)(=O)c3ccccc3)nc2C1	1.1	-13	-17	-14	1.1	-6
O=S(=O)(NCc1ccco1)c1ccc(S(=O)(=O)N2CCCCC2)cc1	.	8	-6	.	.	.
COc1ccc(Cl)cc1NS(=O)(=O)c1ccc(OC)c(OC)c1	.	-10	6	.	.	.
COCCSc1ccccc1C(=O)NCCCn1ccnc1	0.3	-23	12	68*	0.7	33
Cc1cc(N2C(=O)C3CC=CC(C)C3C2=O)no1 (stereo not drawn)	.	11	-7	.	.	.
CN(C)CCCN1CC(C(=O)O)CC1=O (stereo not drawn)	1	15	-4	-3	1.1	-9
O=C(CSc1nnnn1-c1ccc2c(c1)OCO2)NCc1ccccc1	0.1	3	8	92*	0.7	33
COc1ccc(NC(=O)CSc2nnc(-c3ccoc3C)n2CCc2ccccc2)cc1	0.1	-5	42	88*	0.1	89*
Cc1cccc(-c2noc(CSc3ccccc3)n2)c1	1	13	-3	1	0.9	9
CCN1CCN(C(c2cccs2)C(C)NC(=O)c2ccccc2F)CC1 (stereo not drawn)	0.9	.	-5	8	0.4	59*
COc1ccc(C2CC(c3cccc(C)c3)n3ncnc3N2)cc1 (stereo not drawn)	0	.	5	96*	0.4	61*
Cc1ccc(N=C2SCCCN2C(=O)c2ccco2)cc1Cl	0.8	.	17	21	0.9	12
CCOC(=O)C1=C(C)OC(N)=C(C#N)C1c1cc(Cl)c(OCC(N)=O)c(OC)c1 (stereo not drawn)	0.6	-4	-20	41	0.1	89*
O=C(CCc1nc(-c2ccccc2)no1)NCc1ccco1	0.4	10	-58	57*	0.4	59*
CCN1CCN(C(=O)C2CCN(Cc3cc(Cl)ccc3O)CC2)CC1	0.8	3	-17	17	0.9	15
NC(=O)c1c(-c2ccccc2)oc2ccc(O)cc12	0.5	-12	0	50	2.1*	-115
COC(=O)c1cn(N(C)c2ncc(C(F)(F)F)cc2Cl)c(=O)c2ccccc12	0	5	.	98*	0	100*
CCOC(=O)c1cc(-c2ccc(C)cc2)n(CCC(=O)NCCN(C)C)c1C	0.9	.	5	14	1	0
CC(C)=CC(=O)Nc1ccc(Br)cc1	0.8	-19	12	23	0.3	73*
CCOC(=O)c1sc2ncnc(N3CCN(c4ccc(OC)cc4)CC3)c2c1C	0.8	-13	27	15	0.8	20
CCC(=O)Nc1ccc2c(c1)C(=O)N(C1CCCCC1)C2=O	1	20	-11	-2	0.5	53*
CSc1cccc(NC(=O)CSc2ccc(C)cc2)c1	0.8	3	.	19	1	-5
CN(C)CCNc1nc(-c2ccco2)c2c(c1C#N)CC(C)(C)OC2	1.1	-1	-2	-9	1	4
CCC(C)(C)n1nnnc1C(c1ccncc1)N1CCN(c2cccc(OC)c2)CC1 (stereo not drawn)	0.2	-13	11	84*	0.1	92*
CC(=O)N(Cc1ccc(F)cc1)C1=C(NCc2ccccc2)C(=O)c2ccccc2C1=O	0.3	16	-6	73*	0.2	76*
